The text below walks through data of PubChem BioAssay AID894 (National Center for Advancing Translational Sciences (NCATS), 2007).

The campaign covered roughly 150,000 compounds. About 6,500 (4.3%) were called active. Roughly 12% stayed inconclusive and do not appear here. The sample holds actives, similar compounds and a random draw of the others, so the mix is not that of the screen. Unmarked numbers belong to inactive results. Calls come from the whole dose curve; as a rule, active = well fitted inhibition curve with a large enough effect (not every such curve was filed as active); inconclusive = small, poorly fitted or top-dose-only effect, or another doubt; inactive = no such curve, though single readings can be large or run the other way.
% is set by controls: 0 for no effect and ±100 for the full control effect; potency is the fitted concentration of half-maximal effect.

15-hydroxyprostaglandin dehydrogenase [NAD(+)] (Homo sapiens), sequence (P15428 whole entry, looked up): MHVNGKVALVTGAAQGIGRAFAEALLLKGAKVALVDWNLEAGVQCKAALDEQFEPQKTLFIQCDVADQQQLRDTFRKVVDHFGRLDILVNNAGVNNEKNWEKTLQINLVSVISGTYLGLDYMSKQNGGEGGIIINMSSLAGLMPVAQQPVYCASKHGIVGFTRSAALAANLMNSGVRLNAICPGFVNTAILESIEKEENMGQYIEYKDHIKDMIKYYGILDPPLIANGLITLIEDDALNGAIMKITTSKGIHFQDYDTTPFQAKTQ

This experiment deals with 15-hydroxyprostaglandin dehydrogenase [NAD(+)] (Homo sapiens) (UniProt P15428). The experiment is described as follows: qHTS Assay for Inhibitors of HPGD (15-Hydroxyprostaglandin Dehydrogenase). As to conditions: purified HPGD, NADH fluorescence kinetic, PGE2 substrate; activity change, negative = inhibition: hits give low values. In outline:
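20 nM HPGD preincubated 15 min at room temperature with compound in 50 mM Tris-HCl pH 8, 0.01% Tween 20. Started with 1 mM NAD+ and 30 uM prostaglandin E2; NADH fluorescence (360/450 nm) read 5 times over 30-s intervals, last minus first.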
In general terms: In qHTS, concentration-response curves come from the screen itself.
As to `COc1ccc(CCNC(=O)c2ccco2)cc1`, the activity change, negative = inhibition is -3.27%.

Consider `CC(=O)Nc1ccc(S(=O)(=O)NCCc2ccccc2)cc1`, for which the activity change, negative = inhibition is -7.41%.

On to `COc1cccc([C@@H]2Oc3ccc(Br)cc3C(=O)[C@H]2OC(=O)NCc2ccc3c(c2)OCO3)c1`, for which the activity change, negative = inhibition is -12.1%.

For `COC(=O)Cc1ccc(NC(=S)NCc2ccc(Cl)cc2)cc1`, the activity change, negative = inhibition is -8.96%.

For the molecule `NS(=O)(=O)c1ccc(N=Cc2ccc(Br)s2)cc1`, the activity change, negative = inhibition is -0.454%.

For the molecule `O=C(COC(=O)c1ccc(Cl)nc1)NCc1ccc2c(c1)OCO2`, the activity change, negative = inhibition was -9.81%.

As to `Cc1nn(-c2ccccc2)c2sc(C(=O)N(Cc3ccco3)C(C)C(=O)NC(C)(C)C)cc12` (centres undefined), the activity change, negative = inhibition was -12.4%.

With `CCC(C)NCCOCCOc1ccc(Br)cc1C` (centres undefined), the activity change, negative = inhibition was -6.54%.

As to `COc1ccc(-n2nnc3c(=O)n(CC(=O)N4CCC(Cc5ccccc5)CC4)cnc32)cc1`, the activity change, negative = inhibition was -23.8%.

In the case of `CC(C)CNC(=O)COC(=O)/C=C/c1ccco1`, the activity change, negative = inhibition is -11.3%.

With `COc1c(C(=O)N2CCCC2)ccc2ccccc12`, the Potency is 12.6 µM (active).

In the case of `O=c1c2c(ncn1Cc1ccccc1)nc1n2CCC1`, the activity change, negative = inhibition is -17.9%.

As to `O=C(NC1CCCC1)c1ccc(Br)s1`, the Potency was 3.55 µM (active).

On to `Clc1ccccc1CSc1nnc(-c2ccco2)c(-c2ccco2)n1`, for which the Potency is 12.6 µM (active).

On to `Cc1ccc(C(=O)Nc2c(C#N)c(C)c(C)n2Cc2ccccc2)cc1`, for which the activity change, negative = inhibition was -7.72%.

With `COc1ccccc1N1CCN(C(=O)C(=O)N/N=C/c2ccccc2F)CC1`, the activity change, negative = inhibition is -6.15%.

In the case of `COc1cc(OC)cc(C(=O)NCC(=O)OCc2csc(-c3ccccc3)n2)c1`, the activity change, negative = inhibition is -9.37%.

On to `CS(=O)(=O)Nc1ccc(C(=O)N2CCCC2)cc1`, for which the Potency was 20 µM (active).

On to `O=C(CCN1C(=O)c2ccccc2C1=O)NNC(=O)c1ccc(Cl)cc1Cl`, for which the activity change, negative = inhibition was -7.71%.

For `COc1ccc(-c2oc3cc(OC)ccc3c2C(=O)c2ccc(C#N)cc2)cc1`, the activity change, negative = inhibition is -8.41%.

Take `CCOc1ccccc1N1CCN(C(=S)Nc2ccc(S(N)(=O)=O)cc2)CC1`: the activity change, negative = inhibition was -4.15%.

Turning to `CCOC(=O)c1cc2n(c1C)-c1ccccc1C2=O`, the activity change, negative = inhibition is -17.5%.

With `COc1ccc(Nc2cc(C)nc(-n3nc(C)cc3C)n2)cc1`, the activity change, negative = inhibition was -0.842%.

Regarding `CCOc1ccccc1NC(=O)C1CCC(CNc2c(N3CCOCC3)c(=O)c2=O)CC1` (centres undefined), the activity change, negative = inhibition was -25.1%.

For `CCn1cc(/C=C2/SC(=S)NC2=O)c(C)n1`, the Potency was 17.8 µM (active).

For `COc1ccc(/C=C(/NC(=O)c2ccc(C)cc2)c2nc3ccccc3[nH]2)cc1OC`, the activity change, negative = inhibition is -24.1%.

As for `OC[C@H]1O[C@@H](n2cnc3c(N[C@H]4CC5CCC4C5)ncnc32)[C@H](O)[C@@H]1O` (some centres undefined), the activity change, negative = inhibition was -25%.

With `Cc1sc2nc(CC(N)=O)[nH]c(=O)c2c1-c1ccccc1`, the activity change, negative = inhibition is 1.92%.

Consider `Cc1ccccc1N/N=C/c1ccc(N2CCOCC2)cc1`, for which the Potency is 28.2 µM (active).

For `CCOC(=O)c1c(C)[nH]c(C(=O)NCc2ccccc2OC)c1C`, the activity change, negative = inhibition was -7.72%.

On to `COc1ccc(CNC(=O)CCn2cccc2)cc1`, for which the activity change, negative = inhibition is -21.6%.

Consider `CC(C)C1=CC2=CC[C@H]3[C@](C)(C(=O)O)CCC[C@]3(C)C2CC1` (some centres undefined), for which the activity change, negative = inhibition was -6.95%.

`C[C@@H](O)c1nc2ccccc2n1N`: the activity change, negative = inhibition is -7.02%.

`Cc1ccnc(SCCn2c(Br)nc3c2c(=O)[nH]c(=O)n3C)n1`: the activity change, negative = inhibition was -9.47%.

Consider `COc1cccc(/C=N\NC(=O)C2=NNC(=O)C2C)c1O` (centres undefined), for which the activity change, negative = inhibition is -11.9%.

With `O=C(O)c1ccc(/C=N/NC(=O)c2ccc(Br)cc2)cc1`, the activity change, negative = inhibition is -2.06%.

As to `COC(=O)Cc1ccc(OCC(=O)Nc2ccc(OC(F)(F)F)cc2)cc1`, the activity change, negative = inhibition is -9.9%.

For the molecule `O=C(Cc1cccs1)Nc1cccc(-c2nc3ccccc3[nH]2)c1`, the activity change, negative = inhibition was -8.46%.

Take `CCCc1nnc(NC(=O)c2cccs2)s1`: the activity change, negative = inhibition is -3.96%.

With `COC(=O)c1cc(C(=O)N(Cc2ccccc2)c2ccccn2)cc([N+](=O)[O-])c1`, the activity change, negative = inhibition is -15.3%.

Take `CCCCn1c(O)c(N=NC(=O)Cn2c(C(F)(F)F)nc3ccccc32)c2ccccc21`: the activity change, negative = inhibition is -5.51%.

For the molecule `COc1ccc(NC(=S)NC2CCS(=O)(=O)C2)cc1` (centres undefined), the activity change, negative = inhibition was -7.38%.

Take `COc1cc(/C=N/O)ccc1OCc1ccc([N+](=O)[O-])cc1`: the activity change, negative = inhibition is -3.26%.

On to `Cn1c(=NC(=O)c2cnccn2)sc2ccccc21`, for which the activity change, negative = inhibition was -8.2%.

Take `Cn1c(-c2sc3cc(C(F)(F)F)cnc3c2-c2ccccc2)n[nH]c1=S`: the Potency is 31.6 µM (active).

With `O=C(Nc1cc(=O)[nH]c2ncnn12)c1ccccc1Cl`, the Potency was 22.4 µM (active).

As to `N#CC1=C(N)Oc2cc(O)ccc2C1C1CCCCC1` (centres undefined), the activity change, negative = inhibition is -8.6%.

As for `CC(=O)Nc1cc(C(=O)O)ccc1S(=O)(=O)c1ccc(Cl)cc1`, the activity change, negative = inhibition was -9.11%.

On to `CSc1nc2sc3c(c2c(=O)[nH]1)CCc1ccccc1-3`, for which the activity change, negative = inhibition is -7.61%.

As for `NC(=O)C1CCN(C(=O)c2ccc(-c3ccccc3)cc2)CC1`, the activity change, negative = inhibition was -4.39%.

For `COc1ccc([N+](=O)[O-])cc1N(CC(O)Cn1nnc2ccccc21)S(=O)(=O)c1ccc(C)cc1` (centres undefined), the Potency was 28.2 µM (active).

For the molecule `COc1ccc(N2CCN(c3ccc([N+](=O)[O-])cc3Cl)CC2)cc1`, the activity change, negative = inhibition was -1.48%.

`S=c1[nH]nc(-c2ccccc2)n1/N=C/c1c[nH]c2ccccc12`: the Potency is 2 µM (active).

Regarding `C/C(=C/C(=O)N1CCN(C)CC1)C(=O)O`, the activity change, negative = inhibition was 4.4%.

Turning to `CCc1ccccc1NC(=O)c1cccs1`, the activity change, negative = inhibition is -5.77%.

With `Cc1ccc(NN=C2C(=O)OC(C)(C)OC2=O)c(C)c1`, the activity change, negative = inhibition is -9.59%.

As for `CCN(CC)c1ccc2oc(=O)c(C)nc2c1`, the activity change, negative = inhibition was -16.7%.

On to `N#CC1=C(SCc2ccc(C#N)cc2)N=C(N)C(c2nc(-c3ccccc3)cs2)C12CCCCC2` (centres undefined), for which the activity change, negative = inhibition is -15.3%.

In the case of `COC(=O)C1=C(C)N(C)C(=S)NC1c1ccccc1` (centres undefined), the activity change, negative = inhibition was -10.8%.
